# Laboratory results published in ChEMBL document CHEMBL3988442, “University of Dundee, Small-Polar-MMV Screening Library” (2021).
# About 13,000 (27%) of roughly 48,000 compounds showed an effect of 50% or more. The list shows a part of the results.
# System: Wolbachia pipientis
# Test: Anti-Wolbachia Cell-Based Screen
# Type: functional
# Design: scale not given: in the data most compounds retested in dose-response had high values
# Settings: 5 µM
row,Compound,Percent Effect
1,CN(C)C[C@@H]1OC[C@H]2CN(Cc3ccoc3)CC[C@H]21.O=C(O)C(F)(F)F.O=C(O)C(F)(F)F,10.46%
2,Cc1ccc(CN2CC3(CCN(C(=O)Cc4ccc(Cl)cc4)C3)C2)o1,100.7%
3,COc1c(C(=O)NC(C)CC(=O)c2cccs2)c(C)nn1C (stereo not given),88.78%
4,CC(C)c1cc(NC(CO)CO)n2nccc2n1,17.2%
5,CCOCc1cnc2n1CCN(C(=O)c1ccoc1C)C2C (stereo not given),98.54%
6,COCCn1cnnc1CCn1ccnc1-c1ccccc1Cl,-5.954%
7,O=C1CC(c2cccs2)Cc2nc(O)c(C(=O)N3CCCC3)cc21 (stereo not given),-9.305%
8,Cc1nc(CN2CCCC(N(C)Cc3cscn3)C2)no1 (stereo not given),2.968%
9,O=C(CC1CC1)N[C@@H]1CN(Cc2ccoc2)C[C@@H]2CCCO[C@@H]21,-6.81%
10,CC(NC(=O)NC1CCN(Cc2ccncc2)CC1)c1ccc(F)cc1 (stereo not given),24.84%
11,COCC(=O)N1CCN(C(=O)c2cccs2)C[C@H]1C(=O)OC,-7.618%
12,O=C1NCCN1C1CCN(Cc2coc(-c3ccccc3)n2)CC1,93.32%
13,Cc1oncc1C(=O)N[C@@H]1CN(c2ncccn2)C[C@@H]2CCCO[C@@H]21.O=C(O)C(F)(F)F,-3.566%
14,CC(=O)NC1CCN(C(=O)Nc2ccc(SC(F)F)cc2)CC1,1.325%
15,Cc1ccc(-c2ccnc(NC(C)c3c(C)n[nH]c3C)n2)c(C)n1 (stereo not given),5.666%
16,CCc1n[nH]c(C2CN(C(=O)c3cnc[nH]3)CCO2)n1 (stereo not given),-7.128%
17,CC1(C)CN(C(=O)c2ccc3nncn3c2)CCS1,-32.23%
18,Fc1ccc(C2(NCc3noc(C4CC4)n3)CCC2)cc1,7.462%

row,Compound,Percent Effect
1,COCCN1CCCn2cnc(CN(C)C(C)C)c2C1.O=C(O)C(F)(F)F.O=C(O)C(F)(F)F,1.891%
2,CN(Cc1ccco1)C(=O)NCC(c1cccs1)N(C)C (stereo not given),1.793%
3,CC1CN(C)c2ccccc2CN1C(=O)c1cnsn1 (stereo not given),-24.53%
4,Fc1cccc(N2CCCC3(CN(Cc4cccnc4)CCO3)C2)c1.O=C(O)C(F)(F)F.O=C(O)C(F)(F)F.O=C(O)C(F)(F)F (stereo not given),2.254%
5,NS(=O)(=O)CCN(CCc1cccc(F)c1)C1CCCC1,101.5%
6,CNC(=O)CS(=O)(=O)NC1CCC(C)CC1 (stereo not given),97.23%
7,Cc1ccc2c(c1)C1(CCNCC1)CC2N1CCOCC1 (stereo not given),0.9204%
8,CCc1c(NCc2cccnc2)cnn1CC(C)C,-15.31%
9,Cc1c(C2CCCN(C(=O)c3cccnc3)C2)n2c(nc1=O)CCC2 (stereo not given),104.3%
10,O=C(Cc1cccnc1)N1CCC(OCc2ccccc2)CC1,5.712%
11,Cc1oncc1C(=O)N1CC[C@H]2[C@@H]1CCC(=O)N2CC1CCOCC1,95.19%
12,O=C(Cc1ccsc1)N1CCC(c2n[nH]c3nccnc23)CC1,72.86%
13,CCc1nc(C2CCCN(C(=O)NCCOC)C2)no1 (stereo not given),110.5%
14,Cc1noc([C@@]23CCO[C@@H]2CCN(C(=O)c2sccc2C)C3)n1,-13.91%
15,CCSCCNC(=O)C(c1cccc(C)c1)N(C)C (stereo not given),-29.39%
16,Cn1cccc1C(=O)N1CCCC2(CCCN2S(C)(=O)=O)C1 (stereo not given),2.477%
17,CCCS(=O)(=O)N1CCC2(CCC(=O)N(CCc3cccnc3)C2)CC1,-2.035%
